# This is part of a sample that, as a whole, favours compounds with a hit. Of some 83,000 tested, about 20% had one in any assay.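 In brief: 96-well plates, 48 h treatment, single concentration, percent growth endpoint.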 A number with no mark means an inactive call. Activity calls are given as the source filed them. The calls were made as follows: active = growth percent below 10; inactive = the rest.
# Experiments:
# Test in all cases: NCI-60 one-dose screen, 48 h (100 = growth as untreated, 0 = no growth, -100 = all killed)
# Details in all cases: 10 µM unless noted
# [1] = system: HCT-15 colon
# [2] = system: HT29 colon
# [3] = system: SNB-75 CNS
# [4] = system: SNB-19 CNS
# [5] = system: U251 CNS
# [6] = system: PC-3 prostate
# [7] = system: SK-MEL-5 melanoma
# [8] = system: UACC-62 melanoma
# [9] = system: LOX IMVI melanoma
# [10] = system: SK-MEL-28 melanoma
SMILES,growth [1],growth [2],growth [3],growth [4],growth [5],growth [6],growth [7],growth [8],growth [9],growth [10]
COc1ccc2nc(NC(=O)CSc3nnc4n3S(=O)(=O)c3ccccc3N4C)sc2c1,101%,114%,93.5%,112%,102%,94.7%,95.1%,87.3%,92%,117%
CSc1nnc(-c2cnn3c2NC(c2ccccc2)C3)n1-c1ccc(C(F)(F)F)cc1 (stereo not given),35.1%,28.4%,66.7%,66.9%,58%,46.3%,31.3%,40.3%,61.3%,71.7%
O=C(CSc1nc2ccc([N+](=O)[O-])cc2[nH]1)Nc1ccc(F)cc1,64.9%,71.6%,51.1%,69.2%,45.7%,54.9%,32.5%,25.1%,64.8%,61.8%
C1=CN2CC(c3ccccc3)=NNC2c2ccccc21 (stereo not given),96.6%,99.4%,37.5%,105%,103%,81.9%,92.8%,75.5%,92.8%,126%
C#COc1cccc(Nc2ncnc3ncc(NC(=O)CCl)cc23)c1,-30.3% [6.25 µM] (active),-65.2% [6.25 µM] (active),49.5% [6.25 µM],20% [6.25 µM],-73.3% [6.25 µM] (active),20.6% [6.25 µM],47.1% [6.25 µM],27.2% [6.25 µM],-94.2% [6.25 µM] (active),55.4% [6.25 µM]
CC1=C(Nc2ccc(N3CCN(C)CC3)cc2)C(=O)c2cncnc2C1=O,94.2%,112%,131%,97.3%,83.6%,21.7%,81.5%,93.8%,-13.6% (active),121%
CC1(C)CC[C@]2(c3nnc(-c4ccncc4)o3)CC[C@H]3C(=CC[C@H]4[C@@]3(C)CC[C@H]3C(C)(C)C(=O)CC[C@]43C)[C@@H]2C1,61.1%,50.9%,68.3%,74%,62.4%,25.1%,62.4%,54.7%,57.4%,87.5%
COC(=O)c1c2c(c(C)[n+]([O-])c1C)C(=O)C=C(NCc1ccc(OC)cc1)C2=O,-43.9% (active),3.5% (active),-97% (active),-73.8% (active),-45.7% (active),-6.9% (active),-96.6% (active),-75.1% (active),-12% (active),-6.37% (active)
CC1=NN(c2nc(SCC(=O)Nc3nc4ccc(C)cc4s3)nc(-c3ccccc3)c2C#N)C(=O)C1,105%,104%,75.4%,97.3%,102%,97.1%,100%,94.3%,101%,105%
CC(=O)Nc1nc2ccc(NS(=O)(=O)c3cccc4c(N(C)C)cccc34)cc2[nH]1,72.9%,63%,31%,52.3%,70.2%,60.2%,21.5%,27.3%,53.6%,57.9%
O=C1/C(=C/c2ccc(Cl)c(Cl)c2)CN(C(=O)C(Cl)Cl)C/C1=C\c1ccc(Cl)c(Cl)c1,-62.1% (active),-4.7% (active),-70.7% (active),-93.7% (active),-92.4% (active),-45.6% (active),-79.4% (active),-46.9% (active),-91.7% (active),-64.4% (active)
CN1CCN(Cc2ccc(NC(=O)c3cncc(C#Cc4cnc(N)c5ccccc45)c3)cc2C(F)(F)F)CC1,-82.8% (active),-14.5% (active),-73% (active),-78.5% (active),-98.5% (active),-53.1% (active),-98.1% (active),-91.4% (active),-92.1% (active),-92.9% (active)
C=CCn1cc(-c2nc3ccccc3s2)c2cc(-c3ccc4c5c(cccc35)C(=O)N(N)C4=O)ccc21,98%,105%,85.1%,97.2%,104%,88.2%,96.5%,86.9%,95.9%,109%
CCOC(=O)c1c(C)c2c(n1C)CSc1cc(C(=O)c3ccccc3)c(=O)[nH]c1-2,105% [100 µM],108% [100 µM],89.5% [100 µM],102% [100 µM],97.8% [100 µM],82.5% [100 µM],85.8% [100 µM],78.5% [100 µM],91.1% [100 µM],105% [100 µM]
COc1ccc(/C=N/NC(=O)CCN2c3ccccc3Sc3ccccc32)cc1,43.9%,57%,80.1%,75.4%,91.5%,61.4%,70.4%,63%,60.9%,80.9%
CC(=O)OC[C@]12CCC(C)(C)C[C@H]1[C@@]1(O)[C@H](O)C[C@@H]3[C@@]4(C)CCCNC(C)(C)[C@@H]4CC[C@@]3(C)[C@]1(C)CC2,111%,109%,115%,97.4%,107%,102%,99.9%,105%,106%,108%
O=C1c2c(c3c4ccc(Br)cc4oc3c3[nH]c4ccccc4c23)C(=O)N1O,19%,8.99% (active),4.21% (active),29.7%,22.8%,40.9%,-71.8% (active),-2.55% (active),6.55% (active),-0.104% (active)
N#Cc1nn(-c2cc(=O)[nH]c3ccc(Cl)cc23)c(N)c1C#N,108%,101%,113%,98.8%,103%,-87.3% (active),102%,81.9%,96.6%,104%
C=CCn1c(SCC(=O)NCc2cc(C)c(O)c(C)c2)nc2ccc(Cl)cc2c1=O,95.6%,102%,67.5%,99.7%,102%,96.1%,93.2%,81.9%,100%,109%
CC1(c2ccccc2O)NN=C(/N=C/c2cccc([N+](=O)[O-])c2)N1C(Cc1c[nH]c2ccccc12)C(=O)O (stereo not given),98.7%,102%,92.3%,96.9%,96.1%,76.9%,93%,77.6%,90.5%,106%
COc1cc(-c2cc(-c3cccs3)c(C#N)c(N3CCOCC3)n2)cc(OC)c1OC,25.2%,22.2%,69.2%,95.2%,52.9%,67%,45.7%,63.6%,81.5%,91.4%
CC1(C)CC[C@]2(C(=O)O)CC[C@]3(C)C(=CC[C@@H]4[C@@]5(C)C/C(=C/O)C(=O)C(C)(C)[C@@H]5CC[C@]43C)[C@@H]2C1,24.4%,26.6%,95.4%,60.1%,28.3%,31.4%,67.8%,61.6%,27.4%,52.2%
Cc1ccccc1/C=C1\CN(C(=O)OC(C)(C)C)C/C(=C\c2ccccc2C)C1=O,1.66% (active),-26.4% (active),53.4%,39.1%,0.0873% (active),21.9%,83%,28.7%,-62.4% (active),55.5%
CC(C)=NNc1ccccn1,27.9%,27.4%,79.2%,62.3%,39.6%,47.1%,69.7%,56.6%,29.7%,57.1%
O=C1c2cccnc2C(=O)c2c1c(C(=O)NCCn1ccnc1)c1ccccn21,30.3%,7.18% (active),37.3%,30.8%,13%,8.68% (active),-97% (active),-24.5% (active),6.67% (active),68.4%
CC(C)CCNC(=O)Cn1cccc(NC(=O)OCc2ccccc2)c1=O,111%,108%,79.9%,103%,101%,92.3%,96.1%,111%,89.8%,98.8%
